Measurements: PubChem BioAssay (Tox21)
Values joined by “and” are separate entries in the source; they are usually repeats but may differ in a detail not shown here. Equal entries are not always repeated. Inconclusive results are not listed. A structure can be active in one record and inactive in another. Active and inactive are the calls of the source. Calls follow the shape of the dose curve; as a rule, active = well fitted curve in the direction sought with a large enough effect in the repeat runs; inconclusive = weak or mixed curves; inactive = no such curve, though single readings can be large; an effect the other way counts as inactive or inconclusive.

How the values were obtained:
[1] = qHTS RealTime-Glo MT Cell Viability Assay in HepG2 cells - 40 hour (AID 1224870); also: nearly all actives have a fitted effect of over 50% in size
Summary of the method: (§1)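 HepG2 cells mixed with RealTime-Glo MT reagents (NanoLuc plus cell-permeant prosubstrate) were seeded at 600 cells/well, incubated 5 h at 37 C/5% CO2, then pinned with compounds in DMSO; nonlytic luminescence tracked viability during 40 h treatment.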

[2] = A CellTox Green Cytotoxicity Assay to monitor cytotoxicity in HEK293 cells - 40 hour (AID 1224871); also: nearly all actives have a fitted effect of over 45% in size
Summary of the method: (§2)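 Each value comes from one timepoint of a single continuous run in which HEK293 cells with CellTox Green were exposed to compound for up to 40 h at 37 C, dye fluorescence rising with cell death.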

[3] = qHTS RealTime-Glo MT Cell Viability Assay in HEK293 cells - 16 hour (AID 1224872); also: nearly all actives have a fitted effect of over 50% in size; also: potency is read from the fitted curve at half-maximal effect
Summary of the method: (§3)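 HEK293 cells seeded with NanoLuc/prosubstrate reagent, rested 5 h at 37 C, then dosed and kept at 37 C up to 40 h. Nonlytic real-time luminescence from viable cells read at 0, 8, 16, 24, 32 and 40 h.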

[4] = qHTS RealTime-Glo MT Cell Viability Assay in HepG2 cells - 8 hour (AID 1224873); also: nearly all actives have a fitted effect of over 55% in size
Summary of the method: as §1

[5] = qHTS RealTime-Glo MT Cell Viability Assay in HEK293 cells - 40 hour (AID 1224874); conditions: RealTime-Glo luminescence; max response: stronger effect = lower value; also: nearly all actives have a fitted effect of over 50% in size; also: potency is read from the fitted curve at half-maximal effect
Summary of the method: (§4)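 qHTS format; HEK293 cells with NanoLuc/prosubstrate reagent, 37 C/5% CO2 for 5 h pre-dosing; compounds 23 nL in DMSO; luminescence at each time point reflects viable cells.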

[6] = A CellTox Green Cytotoxicity Assay to monitor cytotoxicity in HEK293 cells - 24 hour (AID 1224875); also: series mostly up to about 77 µM; nearly all actives have a fitted effect of over 45% in size
Summary of the method: as §2

[7] = A CellTox Green Cytotoxicity Assay to monitor cytotoxicity in HepG2 cells - 16 hour (AID 1224876); also: nearly all actives have a fitted effect of over 45% in size
Summary of the method: (§5)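 Continuous culture of HepG2 cells with a membrane-impermeant DNA dye; rising fluorescence marks dead cells. Compound exposure lasted up to 40 h at 37 C, with reads every 8 h from 0 h.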

[8] = qHTS RealTime-Glo MT Cell Viability Assay in HepG2 cells - 32 hour (AID 1224877); also: nearly all actives have a fitted effect of over 55% in size
Summary of the method: (§6)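 HepG2 cells (600/well) were dispensed with RealTime-Glo reagents, incubated 5 h at 37 °C, then treated with compounds in DMSO for up to 40 h. Nonlytic NanoLuc luminescence reflecting viable cells was read at each stated time point.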

[9] = A CellTox Green Cytotoxicity Assay to monitor cytotoxicity in HepG2 cells - 24 hour (AID 1224878); also: nearly all actives have a fitted effect of over 45% in size
Summary of the method: as §5

[10] = A CellTox Green Cytotoxicity Assay to monitor cytotoxicity in HepG2 cells - 40 hour (AID 1224879); also: nearly all actives have a fitted effect of over 40% in size
Summary of the method: as §5

[11] = qHTS RealTime-Glo MT Cell Viability Assay in HEK293 cells - 0 hour (AID 1224880)
Summary of the method: as §4

[12] = A CellTox Green Cytotoxicity Assay to monitor cytotoxicity in HepG2 cells - 0 hour (AID 1224882); also: nearly all actives have a fitted effect of over 35% in size
Summary of the method: as §5

[13] = A CellTox Green Cytotoxicity Assay to monitor cytotoxicity in HepG2 cells - 32 hour (AID 1224883); also: nearly all actives have a fitted effect of over 50% in size
Summary of the method: as §5

[14] = A CellTox Green Cytotoxicity Assay to monitor cytotoxicity in HEK293 cells - 8 hour (AID 1224884); also: nearly all actives have a fitted effect of over 35% in size
Summary of the method: as §2

[15] = qHTS RealTime-Glo MT Cell Viability Assay in HepG2 cells - 16 hour (AID 1224885); also: nearly all actives have a fitted effect of over 50% in size
Summary of the method: as §6

[16] = qHTS RealTime-Glo MT Cell Viability Assay in HEK293 cells - 24 hour (AID 1224886); also: nearly all actives have a fitted effect of over 50% in size; also: potency is read from the fitted curve at half-maximal effect
Summary of the method: as §3

[17] = A CellTox Green Cytotoxicity Assay to monitor cytotoxicity in HEK293 cells - 16 hour (AID 1224888); also: nearly all actives have a fitted effect of over 35% in size
Summary of the method: as §2

[18] = qHTS RealTime-Glo MT Cell Viability Assay in HepG2 cells - 0 hour (AID 1224889); also: nearly all actives have a fitted effect of over 50% in size
Summary of the method: as §6

[19] = qHTS RealTime-Glo MT Cell Viability Assay in HEK293 cells - 8 hour (AID 1224887); also: nearly all actives have a fitted effect of over 50% in size; also: potency is read from the fitted curve at half-maximal effect
Summary of the method: as §4

[20] = A CellTox Green Cytotoxicity Assay to monitor cytotoxicity in HEK293 cells - 32 hour (AID 1224881); also: nearly all actives have a fitted effect of over 40% in size
Summary of the method: as §2
% is scaled to controls: 0 for no effect and ±100 for the full control effect.

C=C1CC[C@H](O)CC1=C/C=C1\CCC[C@]2(C)[C@@H]([C@H](C)/C=C/[C@H](C)C(C)C)CC[C@@H]12
inactive: Potency [1] | Potency [2] | Potency [4] | Potency [6] | Potency [7] | Potency [8] | Potency [9] | Potency [10] | Potency [11] | Potency [12] | Potency [13] | Potency [14] | Potency [15] | Potency [17] | Potency [18]
active: Potency [3] 43.6 µM | Potency [5] 48.5 µM and 49 µM | Potency [16] 43.6 µM

C[C@@H]1O[C@@H](OC[C@H]2O[C@@H](Oc3c(-c4ccc(O)c(O)c4)oc4cc(O)cc(O)c4c3=O)[C@H](O)[C@@H](O)[C@@H]2O)[C@H](O)[C@H](O)[C@H]1O
inactive: Potency [1] | Potency [2] | Potency [3] | Potency [4] | max response [5] -1.83% and 0.783% | Potency [6] | Potency [7] | Potency [8] | Potency [9] | Potency [10] | Potency [11] | Potency [12] | Potency [13] | Potency [14] | Potency [15] | Potency [16] | Potency [19] | Potency [17] | Potency [18]

NCCc1ccc(O)c(O)c1
inactive: Potency [1] | Potency [2] | Potency [3] | Potency [4] | max response [5] -0.912% and 5.76% | Potency [6] | Potency [7] | Potency [8] | Potency [9] | Potency [10] | Potency [11] | Potency [12] | Potency [13] | Potency [14] | Potency [15] | Potency [16] | Potency [19] | Potency [17] | Potency [18]

CN(C)c1cccc(O)c1
inactive: Potency [1] | Potency [2] | Potency [3] | Potency [4] | max response [5] -0.0652% and -21.5% | Potency [6] | Potency [7] | Potency [8] | Potency [9] | Potency [10] | Potency [11] | Potency [12] | Potency [13] | Potency [14] | Potency [15] | Potency [16] | Potency [19] | Potency [17] | Potency [18]

CCCCOCCO
inactive: Potency [1] | Potency [2] | Potency [3] | Potency [4] | max response [5] 3.58% and 5.47% | Potency [6] | Potency [7] | Potency [8] | Potency [9] | Potency [10] | Potency [11] | Potency [12] | Potency [13] | Potency [14] | Potency [15] | Potency [16] | Potency [19] | Potency [17] | Potency [18]

CCOC(=O)[C@H](CCc1ccccc1)N[C@@H](C)C(=O)N1Cc2ccccc2C[C@H]1C(=O)O
inactive: Potency [1] | Potency [2] | Potency [3] | Potency [4] | max response [5] -0.607% and -1.19% | Potency [6] | Potency [7] | Potency [8] | Potency [9] | Potency [10] | Potency [11] | Potency [12] | Potency [13] | Potency [14] | Potency [15] | Potency [16] | Potency [19] | Potency [17] | Potency [18]

CN(CCOc1ccc(CC2SC(=O)NC2=O)cc1)c1ccccn1 (stereo not drawn)
inactive: Potency [1] | Potency [2] | Potency [3] | Potency [4] | max response [5] -1.82% | Potency [6] | Potency [7] | Potency [8] | Potency [9] | Potency [10] | Potency [11] | Potency [20] | Potency [12] | Potency [13] | Potency [14] | Potency [15] | Potency [16] | Potency [19] | Potency [17] | Potency [18]

CCC(=O)O
inactive: Potency [1] | Potency [2] | Potency [3] | Potency [4] | max response [5] 12.8% and 8.4% and 13% | Potency [7] | Potency [8] | Potency [9] | Potency [10] | Potency [11] | Potency [20] | Potency [12] | Potency [13] | Potency [14] | Potency [15] | Potency [16] | Potency [19] | Potency [17] | Potency [18]

c1ccc2[nH]cnc2c1
inactive: Potency [1] | Potency [2] | Potency [3] | Potency [4] | max response [5] -5.47% and 1.04% | Potency [6] | Potency [7] | Potency [8] | Potency [9] | Potency [10] | Potency [11] | Potency [12] | Potency [13] | Potency [14] | Potency [15] | Potency [16] | Potency [19] | Potency [17] | Potency [18]

CCOC(=O)/C=C\C(=O)OCC
inactive: Potency [1] | Potency [2] | Potency [3] | Potency [4] | max response [5] 0.421% and 21.2% | Potency [6] | Potency [7] | Potency [8] | Potency [9] | Potency [10] | Potency [11] | Potency [12] | Potency [13] | Potency [14] | Potency [15] | Potency [16] | Potency [19] | Potency [17] | Potency [18]

C=C(C#N)C(=O)OCC
inactive: Potency [1] | Potency [2] | Potency [3] | Potency [4] | max response [5] -3.09% and 0.0188% | Potency [6] | Potency [7] | Potency [8] | Potency [9] | Potency [10] | Potency [11] | Potency [12] | Potency [13] | Potency [14] | Potency [15] | Potency [16] | Potency [19] | Potency [17] | Potency [18]

C=C(C)C(=O)OCCCCCC
inactive: Potency [1] | Potency [2] | Potency [3] | Potency [4] | max response [5] 7.72% and -0.816% | Potency [6] | Potency [7] | Potency [8] | Potency [9] | Potency [10] | Potency [11] | Potency [12] | Potency [13] | Potency [14] | Potency [15] | Potency [16] | Potency [19] | Potency [17] | Potency [18]

O=Nc1ccc(O)cc1
inactive: Potency [1] | Potency [2] | Potency [3] | Potency [4] | max response [5] 2.25% | Potency [6] | Potency [7] | Potency [8] | Potency [9] | Potency [10] | Potency [11] | Potency [20] | Potency [12] | Potency [13] | Potency [14] | Potency [15] | Potency [16] | Potency [17] | Potency [18]
24 µM (active) and inactive: Potency [19]
